Compound activity: PubChem BioAssay, National Center for Advancing Translational Sciences (NCATS)
JMJD2A Tudor: JMJD2A Tudor domain (human) inhibition; O75164; AlphaScreen JMJD2A-Tudor / H3K4me3 peptide binding; Potency, µM (top dose mostly 114 µM), inactives show at the highest dose activity change, negative = inhibition, most hits filed as inhibitors; 390,000 compounds, 4.4% hits; AID 504339; also: potency is read from the fitted curve at half-maximal effect; % is scaled to controls: 0 for no effect and ±100 for the full control effect; nearly all actives have a fitted effect of over 50% in size
BAZ2B inh: blocks human BAZ2B; 360,000 compounds, 4.4% hits; AlphaScreen BAZ2B-H3K14Ac peptide displacement; Potency, µM (series often up to 114 µM), for the others: at the highest dose activity change, negative = inhibition, actives largely listed as inhibitors; also: potency is read from the fitted curve at half-maximal effect; % is scaled to controls: 0 for no effect and ±100 for the full control effect; nearly all actives have a fitted effect of over 60% in size
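Compounds, titrated to a top concentration of 110 uM, were incubated 30 min at room temperature with preformed BAZ2B/acetyl-K14 H3 peptide complex (50 nM each). Proximity signal was measured by AlphaScreen after 20 min with beads.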
PI5P4Ka inh: PI5P4K alpha (human) kinase inhibition. max response, %. P48426. 330,000 compounds, 1.2% hits. PI5P4Kalpha enzyme, ADP-Glo luminescence, 60 min; hits give low values; active = max response of -50% or lower; inconclusive = between -30% and -50%; inactive = -30% or higher; also: value at the top dose of about 77 µM; % is scaled to controls: 0 for no effect and ±100 for the full control effect
Target sequence (P48426 whole entry, looked up): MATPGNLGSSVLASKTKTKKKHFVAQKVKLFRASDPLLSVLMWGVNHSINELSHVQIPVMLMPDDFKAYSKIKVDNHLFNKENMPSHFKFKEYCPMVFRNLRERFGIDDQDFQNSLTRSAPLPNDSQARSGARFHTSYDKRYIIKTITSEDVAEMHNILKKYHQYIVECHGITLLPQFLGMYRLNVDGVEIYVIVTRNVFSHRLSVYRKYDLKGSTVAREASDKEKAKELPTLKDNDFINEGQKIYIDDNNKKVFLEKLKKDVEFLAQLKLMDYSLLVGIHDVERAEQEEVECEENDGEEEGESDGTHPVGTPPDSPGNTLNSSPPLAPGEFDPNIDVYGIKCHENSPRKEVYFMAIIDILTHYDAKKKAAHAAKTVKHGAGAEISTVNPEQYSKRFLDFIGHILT
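qHTS, 1536-well: enzyme/substrate mix, compound by pin tool, 5 microM ATP final; RT 60 min; ADP-Glo reagents 1 (45 min) then 2 (30 min); luminescence.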
PLK1 PBD inh: inhibitors of human PLK1 polo-box domain binding | Potency, µM, without a hit: max response, negative = inhibition, hits mostly inhibitors | Plk1 PBD binding of FITC phosphopeptide, fluorescence polarization | AID 720504 | P53350 | 360,000 compounds, 2.8% hits; also: potency is read from the fitted curve at half-maximal effect; series mostly up to about 57 µM; % is scaled to controls: 0 for no effect and ±100 for the full control effect; nearly all actives have a fitted effect of over 65% in size
HP1b chromo inh: HP1-beta chromodomain-methylated histone interaction inhibition | AlphaScreen HP1-beta / biotin-H3K9me3 peptide binding | Potency, µM (highest dose often 114 µM), without a hit: at the top dose activity change, negative = inhibition, actives largely listed as inhibitors | 390,000 compounds, 0.56% hits; also: potency is read from the fitted curve at half-maximal effect; nearly all actives have a fitted effect of over 70% in size
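Compound inhibition of the preformed complex between 50 nM HP1-beta and 50 nM biotinylated H3K9me3 peptide was read by AlphaScreen. Buffer was PBS pH 7.4 with 0.01% Tween-20. Incubations ran 30 min at room temperature, with 10 ug/mL donor/acceptor beads.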
G9a inh: blocks human histone lysine methyltransferase G9a | 350,000 compounds, 8.8% hits | Potency, µM (top dose mostly 102 µM), without a hit: at the highest dose activity, negative = inhibition, hits mostly inhibitors | G9a H3K9 monomethylation, AlphaScreen, 2 h | AID 504332; also: potency is read from the fitted curve at half-maximal effect; % is scaled to controls: 0 for no effect and ±100 for the full control effect; nearly all actives have a fitted effect of over 75% in size
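G9a (20 nM) preincubated 15 min RT with compounds, then 500 nM biotinylated H3K9 peptide and 20 uM SAM added; 2 h RT reaction. Monomethyl-H3K9 product detected by AlphaScreen with anti-H3K9me1 antibody, streptavidin donor and anti-rabbit IgG acceptor beads.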
* = called active by the depositor; ? = inconclusive; . = not tested or not shown; [ ] = remark or other dose. Rows were chosen to be rich in hits. Some 12% of all compounds tested hit in one or more screens of this group. Unless noted, calls follow the shape of the dose curve; as a rule, active = well fitted curve in the direction sought with a large enough effect; inconclusive = small, poorly fitted or top-dose-only effect, or another doubt; inactive = no such curve, though single readings can be large; an effect the other way counts as inactive or inconclusive.

SMILES	JMJD2A Tudor	BAZ2B inh	PI5P4Ka inh	PLK1 PBD inh	HP1b chromo inh	G9a inh
CCOc1cc(/C=C2/C(=O)ON=C2C)ccc1OCc1ccccc1F	?	?	.	0.844µM*	2.8%	?
O=C(NCCC(=O)N1CCc2ccccc21)c1ccco1	-2.5%	0.2%	0.1	-1.2%	22.5%	-12.9%
CC/C(=N\Nc1nncc2ccccc12)c1ccc(F)cc1	-24.8%	-13.7%	5.2	-8.4%	12.1%	39.8µM*
Cc1nc(C)c(C(=O)NNS(=O)(=O)c2ccc([N+](=O)[O-])cc2)s1	2µM*	-3.5%	4.3	-6.3%	6.0%	7.94µM*
COc1cccc(NC(=O)CN(C)C(C)C(=O)N2CCCC2)c1 (configuration not stated)	-3.7%	-0.9%	2.2	-2.7%	42.6%	-1.4%[12.7 µM]
CC1(C(=O)CSc2ncn[nH]2)CCC(=O)O1 (configuration not stated)	.	89.1µM*	.	.	.	11.2µM*
Cc1cccc(C)c1OCc1n[nH]c(=S)o1	-27.8%	-2.9%	0.2	-8.4%	41.7%	2.24µM*
COCCCNC(=S)NNC(=S)Nc1ccc(OC)cc1	1.78µM*	-16.7%	-17.0	-23.2%	?	.
O=C(CSc1nc2ccc(Cl)cc2[nH]1)Nc1ccc2[nH]c(=O)[nH]c2c1	?	3.3%	-23.7	?	14.7%	5.62µM*
O=S(=O)(NCC(c1ccc2c(c1)OCO2)N1CCOCC1)c1ccc(Br)cc1 (configuration not stated)	-6.2%	0.2%	4.0	1.5%	28.9%	-13.0%
Cc1oc(C(=O)O)cc1CSCc1cc(C(=O)O)c(C)o1	89.1µM*	-5.9%	-18.2	?	11.3%	14.1µM*
Cc1ccn2c(-c3csc(NCc4ccco4)n3)c(C)nc2c1	100µM*	?	-5.3	-21.7%	-30.1%	44.7µM*
Cc1ccc(C)c(NC(=O)COC(=O)COc2cccc3c2OC(C)(C)C3)c1	2.1%	11.6%	-0.3	-1.3%	13.2%	?
Cc1ccc(S(=O)(=O)Nc2ccc3c(c2)n(C)c(=O)n3C)cc1	-6.2%	4.7%	1.4	0.0%	23.6%	.
COc1cc(C)ccc1S(=O)(=O)NC(=O)Cn1nnc(COc2ccc3c(c2)CCCC3)c1C	.	.	1.4	0.6%	.	.
CCC(=O)N1CCc2cc(Br)cc(S(=O)(=O)CCC(=O)N(CC)CC)c21	-13.3%	-1.1%	-0.1	-4.8%	24.8%	5.8%
Cc1cccc(-n2c(CNC(=O)Cc3ccccc3)n[nH]c2=S)c1	3.98µM*	-13.9%	-11.7	-4.0%	36.5%	20µM*
NC(=O)C1(N2CCCCC2)CCN(C(=O)Nc2ccc(F)cc2F)CC1	-13.5%	-5.3%	.	.	30.4%	-7.4%[59 µM]
CCc1cccc(C)c1NC(=O)CSc1nc2c(c(=O)[nH]1)CCC2	-8.9%	-12.8%	.	.	21.4%	-28.7%[59 µM]
COc1ccccc1NS(=O)(=O)c1cc(NC(=O)c2ccccc2F)ccc1N1CCOCC1	-26.0%	-12.0%	6.9	26.7µM*	-14.1%	?
COc1ccc2c(c1)Cc1sc(NC(=O)c3ccccc3)nc1-2	-7.6%	-4.7%	?	-17.5%	25.4%	?
Nc1cc(C(F)(F)F)ccc1Nc1ccccc1	-23.2%	50.1µM*	-2.7	-14.0%	-15.3%	-50.6%
CCOc1ccc(C2C(C(=O)/C=C/c3ccco3)=C(O)C(=O)N2CCN2CCOCC2)cc1OC (configuration not stated)	?	.	7.1	-13.1%	19.2%	44.7µM*
O=C(Nc1cccc(F)c1)N1CCCC2(CCN(C(=O)c3ccncc3)CC2)C1	.	.	.	.	.	5.1%[12.7 µM]
CC(=O)NC(c1ccco1)c1ccc2cccnc2c1O (configuration not stated)	56.2µM*	20µM*	-12.9	-11.0%	24.3%	-8.2%
O=C(CN1C(=O)c2ccccc2C1=O)NC1CCS(=O)(=O)C1 (configuration not stated)	.	.	-8.2	-9.1%	.	.
